The values that follow come from PubChem BioAssay AID602262 (National Center for Advancing Translational Sciences (NCATS), 2012).

Unmarked numbers belong to inactive results. Calls follow the shape of the dose curve; as a rule, active = well fitted curve in the direction sought with a large enough effect; inactive = no such curve, though single readings can be large or run the other way.

The nature of the assay: qHTS Assay for Agonists of the Relaxin Receptor RXFP1: V1B SAR. The note with it: HEK293 V1B cells, cAMP TR-FRET, 30 min; series mostly up to 78.1 µM; activation: at the top concentration. The source says:
The relaxin hormone is involved in the variety of biological functions in normal tissues and diseases. The role of relaxin is well-established in female reproduction and parturition, mammary gland and endometrial development, maintenance of myometrial quiescence during pregnancy. Relaxin signaling through its G protein-coupled receptor (GPCR) RXFP1 results in ECM remodeling through regulation of collagen deposition, cell invasiveness, proliferation and overall tissue homeostasis. […] Recombinant human relaxin (rhRlx) is currently being tested in clinical trials as a protective agent in congestive heart failure, in treating severe preeclampsia, and as an anti-fibrotic agent in systemic sclerosis. Upon relaxin binding RXFP1 activation leads to the activation of adenylate cyclase (AC) via Gs. cAMP will activate PKA, which phosphorylates many signaling proteins. Thus, detection of cAMP increase is an easy and reliable indication of relaxin receptor activation. To screen for agonists of the relaxin receptor, a HEK293T cell line stably transfected with RXFP1 was used. RXFP1 activation was assayed by changes in cAMP levels as detected with a time-resolved fluorescence energy transfer (TR-FRET) cAMP detection kit. This assay measures activation of a cell expressing V1B, another GPCR targeted by relaxin, to determine the selectivity of compounds for RXFP1. NIH Chemical Genomics Center [NCGC] NIH Molecular Libraries Probe Production Centers Network [MLPCN] MLPCN Grant: R03 MH085705-01A1 Assay Submitter (PI): Alexander Agoulnik
This is a cell-based assay for cAMP second messenger response to screen for agonists of the RXFP2 receptor. The assay was conducted in the presence of a PDE4 inhibitor (Ro 20174). The cells were lysed and the cAMP levels were measured with a TR-FRET cAMP kit. Presence of cAMP in the cell lysate disrupts binding between the cryptate-labeled anti-cAMP and d2-labeled cAMP pair, leading to a decrease in the TR-FRET signal. Data were normalized to the controls for basal activity (buffer only) and 100% activity (29 nM porcine relaxin). The EC50 values were determined from concentration-response data modeled with the standard Hill equation 1536-well assay protocol for the HEK293 V1B cAMP assay: (1) Add 3 ul HEK293 RXFP2 cell culture. 2000 cells/well in DMEM/F12, 10% FBS, 1x Pen/Strep (dispensed offline with MultiDrop Combi). (2) Incubate 16-24 hr at 37C, 5% CO2. (3) Add 1 ul 400uM Ro20174 in DPBS, 0.05% BSA, 0.005% Tween 20. (3) Add 23 nl compounds in DMSO solution. Final concentration was 0.5 - 58 uM. (4) Incubate 30 min at 37C, 5% CO2. (5) Add 1 ul cAMP-d2 in lysis buffer (HTRF cAMP HiRange kit, CisBio). (6) Add 1 ul anti-cAMP antibody-cryptate in lysis buffer (HTRF cAMP HiRange kit, CisBio). (7) Incubate 30 min at room temperature. (6) Detect the assay plate in a ViewLux plate reader (PerkinElmer) with Ex=320 nm, Em1=615 nm and Em2=665 nm. Keywords: relaxin, RXFP1, RXFP2, G-protein coupled receptor, cAMP, agonist, high throughput screening, MLSMR, MLSCN, NIH Roadmap, qHTS and NCGC
In general terms: In qHTS, concentration-response curves come from the screen itself.
For the molecule `CCOc1ccccc1C(=O)Nc1ccccc1C(=O)Nc1cccc(S(=O)(=O)C(F)(F)F)c1`, the “activation” value is -0.766%.

Consider `O=C(Nc1ccccc1C(=O)Nc1cccc(C(F)(F)F)c1)c1ccccc1Cl`, for which the “activation” value was 3.73%.

Regarding `Cc1ccccc1NC(=O)c1ccccc1NC(=O)C1CCCCC1`, the “activation” value is -4.45%.

For `COc1ccc(C(=O)Nc2ccccc2C(=O)Nc2cccc(C(F)(F)F)c2)cc1`, the “activation” value was 3.66%.

For `COc1cccc(OC)c1C(=O)Nc1ccccc1C(=O)Nc1cccc(C(F)(F)F)c1`, the “activation” value was -1.17%.

For `COc1ccccc1Nc1ccccc1C(=O)Nc1cccc(C(F)(F)F)c1`, the “activation” value is -2.38%.

`COc1ccccc1C(=O)N(C)c1ccccc1C(=O)N(C)c1cccc(C(F)(F)F)c1`: the “activation” value was -1.13%.

`O=C(NCc1ccco1)c1ccccc1NC(=O)c1ccccc1NC(=O)C1CCCCC1`: the “activation” value is 5.67%.

For the molecule `CCOc1ccccc1C(=O)Nc1sccc1C(=O)Nc1cccc(S(=O)(=O)C(F)(F)F)c1`, the “activation” value is 12.3%.

Take `COc1ccccc1C(=O)Nc1ccc(C(=O)Nc2cccc(C(F)(F)F)c2)cc1`: the “activation” value is -3.39%.

As to `O=C(Nc1ccccc1)c1ccccc1NC(=O)C1CCCCC1`, the “activation” value is -1.89%.

As for `COCCOc1ccccc1C(=O)Nc1ccccc1C(=O)Nc1cccc(C(F)(F)F)c1`, the “activation” value is -2.02%.

Turning to `CCCCOc1ccccc1C(=O)Nc1ccccc1C(=O)Nc1cccc(S(=O)(=O)C(F)(F)F)c1`, the “activation” value was -0.668%.

As for `O=C(Nc1cccc(-c2ccccc2)c1)c1ccccc1NC(=O)C1CCCCC1`, the “activation” value is -3.61%.

As to `CCOc1ccccc1C(=O)Nc1ncccc1C(=O)Nc1cccc(S(=O)(=O)C(F)(F)F)c1`, the “activation” value is 2.36%.

Turning to `CCOc1ccccc1C(=O)Nc1ccccc1C(=O)Nc1cccc(C(F)(F)F)c1`, the “activation” value was 7.36%.

In the case of `O=C(Nc1cccc(C(F)(F)F)c1)c1ccccc1NC(=O)C1CC1`, the “activation” value was 8.37%.

As for `O=C(Nc1cccc(C(F)(F)F)c1)c1ccccc1NC(=O)C1CCCCC1`, the “activation” value is 1.32%.

Take `O=C(Nc1cccc(C(F)(F)F)c1)c1ccccc1NC(=O)c1ccccc1OC(F)(F)F`: the “activation” value is 2.56%.

For `O=C(Nc1cccc(Cl)c1)c1ccccc1NC(=O)C1CCCCC1`, the “activation” value was -5.01%.

For the molecule `CCCCC(=O)Nc1ccccc1C(=O)Nc1cccc(C(F)(F)F)c1`, the “activation” value was -2.71%.

Turning to `CCOc1ccccc1C(=O)Nc1ccccc1CNc1cccc(S(=O)(=O)C(F)(F)F)c1`, the “activation” value was 2.87%.

In the case of `COc1ccccc1CNc1ccccc1C(=O)Nc1cccc(C(F)(F)F)c1`, the “activation” value is 1.52%.

For `Cc1ccccc1C(=O)Nc1ccccc1C(=O)Nc1cccc(C(F)(F)F)c1`, the “activation” value was -2.4%.

`CC(C)(C)c1cccc(NC(=O)c2ccccc2NC(=O)C2CCCCC2)c1`: the “activation” value is -3.36%.

Turning to `COc1ccccc1-c1ccccc1C(=O)Nc1cccc(C(F)(F)F)c1`, the “activation” value is 3.5%.

For `O=C(Nc1cccc(C(F)(F)F)c1)c1ccccc1NC(=O)C1CCCCCC1`, the “activation” value was 3.2%.

For the molecule `O=C(Nc1cccc(F)c1)c1ccccc1NC(=O)C1CCCCC1`, the “activation” value is -4.78%.

Consider `O=C(Nc1cccc(-c2cccc(C(F)(F)F)c2)c1)c1ccccc1NC(=O)C1CCCCC1`, for which the “activation” value was 2.41%.

`CCCOc1ccccc1C(=O)Nc1ccccc1C(=O)Nc1cccc(S(=O)(=O)C(F)(F)F)c1`: the “activation” value is 0.371%.

Take `COc1cccc(C(=O)Nc2ccccc2C(=O)Nc2cccc(C(F)(F)F)c2)c1`: the “activation” value was 1.57%.

In the case of `COc1ccccc1C(=O)Nc1ccccc1C(=O)N(C)c1cccc(C(F)(F)F)c1`, the “activation” value was -3.58%.

On to `O=C(Nc1cccc([N+](=O)[O-])c1)c1ccccc1NC(=O)C1CCCCC1`, for which the “activation” value is 1.46%.

With `COc1ccccc1C(=O)Nc1cccc(C(=O)Nc2cccc(C(F)(F)F)c2)c1`, the “activation” value is 0.812%.

Regarding `CCC(CC)C(=O)Nc1ccccc1C(=O)Nc1cccc(C(F)(F)F)c1`, the “activation” value was 1.55%.

In the case of `CCOc1ccccc1C(=O)Nc1cccnc1C(=O)Nc1cccc(S(=O)(=O)C(F)(F)F)c1`, the “activation” value is -5.24%.

For the molecule `CN(C)CCOc1ccccc1C(=O)Nc1ccccc1C(=O)Nc1cccc(C(F)(F)F)c1`, the “activation” value was 1.12%.

`O=C(Nc1cccc(-c2ccccc2C(F)(F)F)c1)c1ccccc1NC(=O)C1CCCCC1`: the “activation” value is 3.89%.

`CCOc1ccccc1-c1nc2c(C(=O)Nc3cccc(S(=O)(=O)C(F)(F)F)c3)cccc2[nH]1`: the “activation” value is 5.06%.

Turning to `COc1ccccc1C(=O)Nc1ccccc1C(=O)Nc1cccc(S(=O)(=O)C(F)(F)F)c1`, the “activation” value was -2.19%.
